The nature of test [1]: small molecules captured by biotinylated probe aFSTL3 – biochemical, small-molecule microarray, fluorescence 635/667, stem cell growth factor project, primary screen (AID 1064).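 Note: measures binding of the biotinylated anti-FSTL3 antibody to printed compounds.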 The following applies: higher = more signal.
The nature of test [2]: binders from COS7 lysate, DM2A8 probe, primary screen, torsin A project, cell lysate, small-molecule microarray, fluorescence 635/667 (AID 1065). The following applies: higher = more signal, COS7 lysate expressing mutant human TOR1A.
Test [3] in a line: small molecules captured by biotinylated probe aFGF2 – biochemical, small-molecule microarray, fluorescence 635/667, stem cell growth factor project, primary screen (AID 1067).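 Note: measures binding of biotinylated aFGF2 protein to printed compounds on slides; z-score merges feature fluorescence and signal-to-noise across triplicate slides.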 The following applies: higher = more signal.
Test [4] is described as follows: small molecules captured by biotinylated probe aFGF10 – biochemical, small-molecule microarray, fluorescence 635/667, stem cell growth factor project, primary screen (AID 1071).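 Note: score merges 667 nm spot intensity and signal to noise from triplicate slides.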 Conditions: higher = more signal.
Test [5] deals with Neurogenic locus notch homolog protein 2 (Homo sapiens) (UniProt Q04721). Put plainly: small molecules binding Notch2 protein – biochemical, small-molecule microarray, 635 nm fluorescence, stem cell growth factors, primary screen (AID 1073). Conditions: higher = more signal.
Test [6] has as its target Pro-neuregulin-1, membrane-bound isoform (Homo sapiens) (UniProt Q02297). Put plainly: small molecules binding neuregulin-1 protein – biochemical, small-molecule microarray, fluorescence 635/667, psychiatric disease protein project, primary screen (AID 1075).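 Note: score combines 667 nm spot fluorescence with signal to noise.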 The following applies: NRG1 binding, 635 nm fluorescence, higher = more signal.
Test [7] has as its system Neuregulin-1 EGF-like domain. Put plainly: small molecules binding NRG1 EGF domain – biochemical, small-molecule microarray, 635 nm fluorescence, primary screen (AID 1081).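 Note: binding of the protein to compounds printed on small-molecule microarray slides.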 Conditions: higher = more signal.
Test [8] in a line: FRG1 expression reporter modulators in myotubes – cell-based, C2C12 myotubes, firefly/Renilla luciferase, luminescence, FRG1 inhibition for FSHD, primary screen (AID 1084). The following applies: FRG1 promoter luciferase, higher = more signal, called active from +8 up or from −8 down.
A short description of test [9]: small molecules captured by biotinylated probe aFST – biochemical, small-molecule microarray, fluorescence 635/667, stem cell growth factor project, primary screen (AID 1086).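 Note: score merges 667 nm fluorescence with signal-to-noise of each printed compound spot.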 Conditions: higher = more signal.
The nature of test [10]: binders of probe aHhip on microarray, primary screen, stem cell growth factor project, biochemical, small-molecule microarray, fluorescence 635/667 (AID 1087).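 Note: score merges spot fluorescence at 667nm with spot signal to noise ratio.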 The following applies: higher = more signal.
The test system of test [11] is PRMT1 (protein arginine N-methyltransferase 1). Put plainly: small molecules binding arginine methyltransferase PRMT1 – biochemical, small-molecule microarray, 635 nm fluorescence, primary screen (AID 1088).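 Note: binding of Prmt1 protein to compounds spotted on small-molecule microarray slides.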 Conditions: higher = more signal.
The nature of test [12]: growth effects on S. cerevisiae YJM789 – YJM789 clinical isolate, OD600, 24 h, basal, primary screen (AID 1089).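 Note: growth of clinical yeast isolate S. cerevisiae YJM 789 seeded 1000 cells per well; test concentration not given here.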 The following applies: higher = more signal, called active from +8 up or from −8 down.
The nature of test [13]: S. pombe growth modifiers, basal conditions – strain 972, OD600, 24 h, no modulator, primary screen (AID 1090).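 Note: basal condition with compound alone and no growth modifier present; test concentration not given here.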 The following applies: S. pombe 972 growth, higher = more signal, called active from +8 up or from −8 down.
A short description of test [14]: budding yeast growth modifiers under rapamycin – strain BY4716, OD600, 96 h, primary screen (AID 1091). Note: test concentration not given here. Conditions: S. cerevisiae BY4716 + rapamycin, higher = more signal, called active from +8 up or from −8 down.
Test [15] addresses Torsin-1A-interacting protein 2 (Homo sapiens) (UniProt Q8NFQ8). Put plainly: small molecules binding lysate-expressed LULL1 – cell lysate, human LULL1 lysate, 635/667 nm fluorescence, primary screen (AID 1092).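 Note: probe is lysate of COS7 cells overexpressing human LULL1; score merges per-feature 667 nm fluorescence with signal-to-noise.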 The following applies: small-molecule microarray, hLULL1 lysate binding, 635 nm fluorescence; higher = more signal.
A short description of test [16]: optical density change of DRC41 E. coli – strain DRC41, OD650, 24 h, E. coli filamentation project, primary screen (AID 1093).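 Note: MC1000 strain lacking acrAB efflux and sulA so SOS filamentation is blocked; test concentration not given here.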 The following applies: E. coli DRC41 growth, higher = more signal, called active from +8 up or from −8 down.
The nature of test [17]: probe aLefty2 binding to arrayed compounds – biochemical, biotinylated probe, 635/667 nm fluorescence, primary screen (AID 1094).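 Note: score merges spot fluorescence near 667 nm with spot signal-to-noise ratio.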 The following applies: small-molecule microarray, higher = more signal.
For test [18], the system named is Noggin (protein binding on small-molecule microarray). Put plainly: small molecules binding Noggin protein – biochemical, 635/667 nm fluorescence, primary screen (AID 1095).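 Note: score merges 667 nm feature fluorescence with signal to noise over triplicate slides.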 The following applies: 635 nm fluorescence, higher = more signal.
Test [19] addresses Neurogenic locus notch homolog protein 3 (Homo sapiens) (UniProt Q9UM47). Put plainly: small molecules binding NOTCH3 protein – biochemical, 635/667 nm fluorescence, primary screen (AID 1096). The following applies: small-molecule microarray, 635 nm fluorescence, higher = more signal.
Test [20] is described as follows: probe aEGFR binding to arrayed compounds – biochemical, biotinylated probe, 635/667 nm fluorescence, primary screen (AID 1097).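 Note: probe is a biotinylated anti-EGFR antibody binding compounds printed on slides; score combines fluorescence near 667 nm and signal to noise of each spot.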 The following applies: small-molecule microarray, higher = more signal.

“And” between values parts separate entries of the source, which are not always exact repeats. Equal entries are not always repeated. The source made the active and inactive calls.

Torsin-1A-interacting protein 2 (Homo sapiens), sequence (Q8NFQ8 whole entry, looked up): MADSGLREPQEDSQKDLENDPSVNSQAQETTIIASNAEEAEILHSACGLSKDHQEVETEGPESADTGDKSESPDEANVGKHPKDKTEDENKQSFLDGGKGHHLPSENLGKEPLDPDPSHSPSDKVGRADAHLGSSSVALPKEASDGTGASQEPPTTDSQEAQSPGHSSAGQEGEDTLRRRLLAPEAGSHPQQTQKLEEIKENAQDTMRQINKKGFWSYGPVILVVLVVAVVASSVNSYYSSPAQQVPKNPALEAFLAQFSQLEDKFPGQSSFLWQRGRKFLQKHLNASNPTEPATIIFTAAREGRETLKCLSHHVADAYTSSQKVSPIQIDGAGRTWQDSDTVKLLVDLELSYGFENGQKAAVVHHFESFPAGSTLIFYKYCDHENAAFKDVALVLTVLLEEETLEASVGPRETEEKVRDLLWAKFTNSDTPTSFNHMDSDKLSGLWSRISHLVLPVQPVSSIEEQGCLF
Neurogenic locus notch homolog protein 3 (Homo sapiens), sequence (Q9UM47 whole entry, looked up): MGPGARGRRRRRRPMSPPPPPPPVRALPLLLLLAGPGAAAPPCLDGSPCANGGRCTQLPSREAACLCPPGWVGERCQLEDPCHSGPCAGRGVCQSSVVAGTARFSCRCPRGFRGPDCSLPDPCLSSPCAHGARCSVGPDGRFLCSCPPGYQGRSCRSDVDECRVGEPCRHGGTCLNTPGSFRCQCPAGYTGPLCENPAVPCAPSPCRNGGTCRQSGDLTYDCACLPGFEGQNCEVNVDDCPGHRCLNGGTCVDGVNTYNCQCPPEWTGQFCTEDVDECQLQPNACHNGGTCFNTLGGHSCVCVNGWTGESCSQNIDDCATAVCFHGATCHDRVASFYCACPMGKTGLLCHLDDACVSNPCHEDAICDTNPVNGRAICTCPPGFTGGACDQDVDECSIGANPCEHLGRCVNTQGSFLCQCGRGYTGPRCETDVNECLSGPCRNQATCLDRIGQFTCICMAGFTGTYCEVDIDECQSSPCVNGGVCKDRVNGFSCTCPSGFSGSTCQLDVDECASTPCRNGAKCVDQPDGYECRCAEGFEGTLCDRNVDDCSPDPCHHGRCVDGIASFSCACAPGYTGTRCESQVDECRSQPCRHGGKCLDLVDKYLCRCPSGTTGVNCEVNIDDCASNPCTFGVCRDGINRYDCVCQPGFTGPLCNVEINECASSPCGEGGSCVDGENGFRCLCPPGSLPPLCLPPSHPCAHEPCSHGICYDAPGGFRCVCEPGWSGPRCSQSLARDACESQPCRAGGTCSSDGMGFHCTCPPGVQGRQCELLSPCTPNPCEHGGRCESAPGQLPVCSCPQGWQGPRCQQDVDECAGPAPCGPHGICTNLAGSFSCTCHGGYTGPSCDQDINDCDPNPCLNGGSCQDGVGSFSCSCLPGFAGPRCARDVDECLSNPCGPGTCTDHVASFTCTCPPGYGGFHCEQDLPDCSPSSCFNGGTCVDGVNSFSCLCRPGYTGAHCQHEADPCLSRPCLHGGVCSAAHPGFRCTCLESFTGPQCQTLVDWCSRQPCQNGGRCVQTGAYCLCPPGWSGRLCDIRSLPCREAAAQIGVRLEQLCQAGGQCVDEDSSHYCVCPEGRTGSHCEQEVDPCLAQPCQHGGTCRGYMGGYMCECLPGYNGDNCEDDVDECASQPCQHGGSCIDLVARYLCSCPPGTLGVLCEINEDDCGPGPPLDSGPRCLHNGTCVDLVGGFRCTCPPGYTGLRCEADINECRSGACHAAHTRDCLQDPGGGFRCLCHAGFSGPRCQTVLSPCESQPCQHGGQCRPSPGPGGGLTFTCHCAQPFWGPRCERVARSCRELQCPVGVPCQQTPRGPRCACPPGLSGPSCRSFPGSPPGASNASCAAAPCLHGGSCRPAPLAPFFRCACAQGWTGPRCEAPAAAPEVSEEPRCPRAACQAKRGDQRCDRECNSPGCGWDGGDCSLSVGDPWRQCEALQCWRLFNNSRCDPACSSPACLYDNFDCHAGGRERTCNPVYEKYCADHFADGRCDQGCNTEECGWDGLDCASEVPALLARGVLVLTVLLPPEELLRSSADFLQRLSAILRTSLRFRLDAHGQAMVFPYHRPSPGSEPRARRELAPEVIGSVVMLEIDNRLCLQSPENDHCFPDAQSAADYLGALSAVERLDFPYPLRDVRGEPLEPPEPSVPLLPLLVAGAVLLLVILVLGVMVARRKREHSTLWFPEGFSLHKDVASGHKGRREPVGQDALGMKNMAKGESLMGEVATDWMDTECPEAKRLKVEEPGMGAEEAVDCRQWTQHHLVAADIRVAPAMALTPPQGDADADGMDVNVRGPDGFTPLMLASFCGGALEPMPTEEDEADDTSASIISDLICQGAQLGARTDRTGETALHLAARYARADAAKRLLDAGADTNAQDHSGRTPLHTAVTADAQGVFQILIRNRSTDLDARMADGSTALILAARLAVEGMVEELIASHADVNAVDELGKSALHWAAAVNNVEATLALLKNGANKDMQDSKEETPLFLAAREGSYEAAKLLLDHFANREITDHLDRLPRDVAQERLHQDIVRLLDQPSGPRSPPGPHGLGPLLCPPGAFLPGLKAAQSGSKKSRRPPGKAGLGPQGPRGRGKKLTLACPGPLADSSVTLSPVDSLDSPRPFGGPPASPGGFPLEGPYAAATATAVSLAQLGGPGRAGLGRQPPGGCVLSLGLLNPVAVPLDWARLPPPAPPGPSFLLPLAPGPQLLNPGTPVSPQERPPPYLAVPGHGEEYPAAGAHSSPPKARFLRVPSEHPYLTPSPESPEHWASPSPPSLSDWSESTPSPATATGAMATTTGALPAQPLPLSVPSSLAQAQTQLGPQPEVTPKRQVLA
Pro-neuregulin-1, membrane-bound isoform (Homo sapiens), sequence (Q02297 whole entry, looked up, the tested form may be a part, canonical isoform): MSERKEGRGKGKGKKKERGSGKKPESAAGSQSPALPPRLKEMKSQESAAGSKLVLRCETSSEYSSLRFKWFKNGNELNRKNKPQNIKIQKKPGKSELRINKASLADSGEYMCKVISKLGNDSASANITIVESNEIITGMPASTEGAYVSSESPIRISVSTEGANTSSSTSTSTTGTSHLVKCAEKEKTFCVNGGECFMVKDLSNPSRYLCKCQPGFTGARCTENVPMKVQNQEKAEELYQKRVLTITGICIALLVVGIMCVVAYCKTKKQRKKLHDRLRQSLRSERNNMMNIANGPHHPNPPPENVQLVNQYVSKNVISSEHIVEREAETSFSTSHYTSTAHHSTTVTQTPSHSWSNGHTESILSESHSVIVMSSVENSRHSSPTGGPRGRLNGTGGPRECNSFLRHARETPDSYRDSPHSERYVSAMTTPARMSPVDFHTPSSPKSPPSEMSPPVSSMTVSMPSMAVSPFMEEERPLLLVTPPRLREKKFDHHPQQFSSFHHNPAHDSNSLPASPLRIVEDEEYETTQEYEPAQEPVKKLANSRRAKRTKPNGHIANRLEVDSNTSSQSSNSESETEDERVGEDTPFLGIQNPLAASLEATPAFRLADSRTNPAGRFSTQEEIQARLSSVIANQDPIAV

For the molecule `C=C[C@@H](OC)[C@H](O)c1ccc(OCCO)cc1`, the composite z-score in test [1] is -0.145 and 0.184; in [2] it was -0.492 and -1.23; in test [3] it was -0.206 and -0.178; in [4], -0.976 and -0.915; in [5], -1.07 and -1.57; in [6], -0.748 and -0.394. For the same molecule, the composite z-score in test [7] is -0.0048 and 0.0968; in [9], -0.984 and -1.26; in test [10] it was -0.236 and -0.196; in [11], 0.194 and -0.0886; in [15], 1.5 and -0.567; in [17], -0.0466 and -0.0666. Further, the composite z-score in test [18] is -0.902 and -0.131; in [19], -0.19 and -0.876; in test [20], -0.383 and -0.265. Besides, the z-score is 1.74 (inactive) and 0.386 (inactive) in [8]; -0.0303 (inactive) and -2.64 (inactive) in test [12]; 0.331 (inactive) and -1.68 (inactive) in test [13]; -0.603 (inactive) and -0.883 (inactive) in test [14]; -0.443 (inactive) and 2.25 (inactive) in test [16].

With `CC(CO)N1C(=O)[C@@H]2C3C(=O)OCCC=C[C@H]3OC23C=CCN(c2ccc(Cl)cc2)C(=O)[C@@H]13` (stereo not given in full), the composite z-score was 0.982 and -0.0072 in test [1]; -0.821 and -1.3 in test [2]; -0.0959 and -0.159 in [3]; -0.556 and -0.282 in test [4]; -0.709 and 0.149 in [5]; -0.618 and 2 in [6]. The composite z-score in test [7] is 0.923 and 1.44; in test [9], -0.91 and 0.118; in [10] it was 0.0053 and 0.0092; in test [11] it was -1.06 and 1.32; in [15], -0.81 and 3.57; in test [17], 0.149 and -0.0998. In addition, the composite z-score is -2.2 and -0.556 in test [18]; -1.43 and 0.107 in test [19]; -0.186 and -0.0788 in test [20]. The z-score in test [8] was 0.741 (inactive) and 1.08 (inactive); in [12], 1.37 (inactive) and -1.45 (inactive); in [13] it was 0.628 (inactive) and -1.21 (inactive); in test [14] it was 0.872 (inactive) and -0.713 (inactive); in test [16], 0.226 (inactive) and -0.379 (inactive).

With `C=CCN(C(=O)C1N(c2ccc(CCO)cc2)C(=O)C2C(C(=O)O)C3C=CC21O3)c1ccc(OC)cc1` (stereo not given), the composite z-score was 0.0619 and 0.336 in test [1]; -0.767 and -0.885 in test [2]; -0.226 and -0.276 in [3]; -0.19 and -1.02 in [4]; -0.903 and -1.23 in test [5]; -0.0224 and -1.32 in test [6]. Moreover, the composite z-score in [7] was 0.939 and -0.115; in test [9], -0.477 and -1.4; in [10], -0.132 and -0.236; in test [11], -0.133 and -0.497; in test [15], 0.0657 and -1.42; in test [17] it was -0.0641 and 0.0524. For the same molecule, the composite z-score in [18] is -1.24 and -0.818; in test [19], 0.0568 and -1.8; in [20] it was -0.302 and -0.367. Besides, the z-score in test [8] is 4.82 (inactive) and -0.639 (inactive); in [12], 0.156 (inactive) and -0.236 (inactive); in [13], 0.332 (inactive) and -0.577 (inactive); in test [14], 0.131 (inactive) and -1.62 (inactive); in test [16], 0.683 (inactive) and 2.67 (inactive).

As for `Cc1cc2c(nc1C)CCCN2CC(O)CN1CCCc2nc(-c3ccc(Br)cc3)ccc21` (stereo not given), the composite z-score in [1] is 0.738 and 1.41; in test [2], 0.694 and 0.644; in [3], 0.115 and 0.363; in [4], 0.902 and 0.602; in test [5] it was 1.15 and 1.39; in [6], 1.56 and 1.11. The composite z-score is 1.16 and 1.11 in test [7]; 0.916 and 0.891 in test [9]; 0.968 and 2.11 in [10]; 1.55 and 1.54 in test [11]; 1.25 and 1.75 in test [15]; 0.467 and 0.823 in test [17]. Moreover, the composite z-score in test [18] was 1.02 and 0.741; in test [19], 1.1 and 1.11; in test [20] it was 0.304 and 0.48. The z-score is 4.83 (inactive) and 2.39 (inactive) in test [8]; 0.612 (inactive) and 1.25 (inactive) in test [12]; -3.62 (inactive) and -0.716 (inactive) in test [13]; -1.15 (inactive) and -0.578 (inactive) in test [14]; -0.804 (inactive) and 0.109 (inactive) in test [16].

As to `COC(=O)C1=C(C)N(Cc2ccccc2)[C@]23O[C@](C(=O)OC)(C(=O)N2[C@@H]1c1ccccc1)[C@@H](c1ccccc1)[C@@H]3C(=O)c1ccccc1`, the composite z-score in test [1] was -0.139 and -0.413; in test [2] it was 0.458 and -0.235; in [3] it was -0.0716 and -0.0931; in test [4] it was 0.236 and 0.391; in [5], 0.789 and 0.499; in test [6] it was 0.489 and -0.621. For the same molecule, the composite z-score in test [7] is 0.428 and 0.602; in test [9], 0.398 and 0.155; in [10] it was -0.132 and -0.226; in [11], 0.618 and 0.917; in test [15], 0.869 and 0.031; in test [17], -0.185 and 0.0062. Further, the composite z-score was 0.115 and 0.974 in [18]; 0.58 and 0.216 in test [19]; 0.0557 and -0.0428 in [20]. Besides, the z-score in test [8] is -0.0163 (inactive) and 0.21 (inactive); in test [12], -1.15 (inactive) and -0.583 (inactive); in test [13], -3.18 (inactive) and -1.19 (inactive); in test [14], -1.82 (inactive) and -0.776 (inactive); in test [16] it was -0.0517 (inactive) and 0.951 (inactive).

With `C=CCN(C(=O)C1N(c2c(Cl)cccc2CO)C(=O)C2C(C(=O)O)C3C=CC21O3)C(C)(C)C` (stereo not given), the composite z-score in [1] is -0.933 and 1.87; in test [2] it was -1.67 and -0.997; in test [3], -0.238 and -0.0459; in [4], -0.782 and -0.419; in [5], -0.872 and -1.15; in test [6], 0.0516 and -0.736. Besides, the composite z-score was 0.0868 and -0.844 in test [7]; -0.347 and -0.422 in test [9]; -1.01 and 0.51 in [10]; -0.17 and -0.656 in [11]; 0.893 and -1.28 in [15]; -0.359 and -0.152 in test [17]. Besides, the composite z-score in test [18] is -1.7 and -1.45; in test [19], -0.873 and -0.616; in test [20], -0.403 and -0.366. In addition, the z-score in test [8] is 0.756 (inactive) and -1.07 (inactive); in test [12], 0.61 (inactive) and -1.92 (inactive); in test [13] it was 0.857 (inactive) and -1.43 (inactive); in [14], -0.509 (inactive) and -0.74 (inactive); in [16] it was 2.58 (inactive) and 1.44 (inactive).

On to `Cc1ccc(S(=O)(=O)N[C@@H]2COC(=O)CC=C[C@@H](C)[C@@H]3C=C[C@H](O)[C@@H](COC(=O)CC=C[C@H]2C)O3)cc1`, for which the composite z-score in test [1] is -0.534 and -0.776; in [2], 1.1 and 0.792; in [3], -0.131 and -0.175; in test [4] it was 0.0127 and 0.11; in test [5], -0.557 and 0.111; in test [6], -0.22 and -0.195. The composite z-score in test [7] is 0.0077 and 0.324; in [9], 0.101 and 0.0406; in test [10], 0.0243 and -0.26; in test [11] it was 0.438 and 0.385; in test [15] it was -0.0372 and -0.0592; in [17], -0.185 and -0.162. The composite z-score in [18] was 0.902 and 0.305; in test [19] it was -0.0571 and 0.584; in test [20] it was -0.072 and -0.112. For the same molecule, the z-score in [8] is 0.132 (inactive) and 0.646 (inactive); in [12], -0.147 (inactive) and -0.184 (inactive); in [13] it was -0.349 (inactive) and -0.549 (inactive); in [14], -0.564 (inactive) and -0.784 (inactive); in [16] it was 0.651 (inactive) and -0.667 (inactive).
